Data on 13 molecules can be found in PMC12864922, “TDP-43 directly inhibits mRNA accumulation in neurites through modulation of mRNA stability”.

The labels stand for the following.
B1: ENSMUSG00000004113.365|Cacna1b (ssRNA)
RNA: GGGAGUUCUACAGUCCGACGAUCGCUUCGAUAUCCGCAUGCUAUAUACAAAGGCACAAUACCCUGAAACUUUAACAGAGUAUUUUAUUCCAGUAGGGUAAAAUUAAACGGGACUCUUGGACUGCGCAUGUGACUGCACCCACGUUGCAACAGAGAAGGAUGUGCAUUUUGAUACUGAUGUUCUGUCUCUGUUCCAGCCCCAGCCCCCUUUUCUCUUGAGUGUUGAAUGUAUACAUUCUGUGUGGAACUACAGCUGCCUCAGACAAUCCUGGGUUGGGAAUCAUCUUUAUCCCACAUCAACAUACUCUUGCGGUCGCACUAGUGUGGAAUUCUCGGGUGUCAAGG
B2: ENSMUSG00000058297.177|Spock2 (ssRNA)
RNA: GGGAGUUCUACAGUCCGACGAUCGCUUCGAUAUCCGCAUGCUAUGUCAUCAUAUAGCUGAGAUUUGGAGUAGCCUGCUAUGAGGGCUUGCAGUUGCACUCUCUGUUCCCUGGCGAGGGUCCCCCUUGUCCCAAGGAGCAGAGGACCAGCAAGCAGCCCGUGUCUGCUCACCUUCUCCCUGACCCUCUAGGAAAUGGUUCCCUCUUGCCCCGACCAAUAGAAGGGCGUGUCCCCGAGACCCUUGUGAGGAACCACGGGGAGCUGUGACUUCCUGUGCCCAGAAGGUCCUGGAGGAGAGGCCCCACUCUUGCGGUCGCACUAGUGUGGAAUUCUCGGGUGUCAAGG
B3: ENSMUSG00000058297.112|Spock2|39:44 (ssRNA)
RNA: GGGAGUUCUACAGUCCGACGAUCGCUUCGAUAUCCGCAUGCUAUACUAUCCGUCUCCUGACAUCCGAAGAGCUCGUCGCAGCACACACUAAUGGCCCUUGGGCUGCACGUGGUUAAGCAUAGCUGUCUCUGUGGCCCAACACAAAGAGGUAAACUUACUUAAAACACAGGGGUUUUGUUGCUGUUUGUUUUUUGUUAGUUUGUUUGUUGAUAAUUGGAUUGAGGAGUUAAUCCUCUGUCACAAUGUCAAAAGCAUGGACAUCCCUGAUAGAUUAUCUCUCAACCUAGUCCCGAGUAACCAGAGCUCUUGCGGUCGCACUAGUGUGGAAUUCUCGGGUGUCAAGG
B4: ENSMUSG00000022095.12|Fam160b2|69:73 (ssRNA)
RNA: GGGAGUUCUACAGUCCGACGAUCGCUUCGAUAUCCGCAUGCUAAACUUCUCUCCACCUCCAGAAGGGCAAGUCUGAGCCAGGAGCAUGACGGGUGGGGGAAGAUUCCUGCCACACAACUUCUGCCCACGGGCAGUCUCCUGCCUGGCCAUGCUGCCACUCUGUCCUCCAUGCCGGGGACUUCAGCUGCAGGACACCUCACCUGUUGACCCCACGAGCUGAGGUUUCAAGGAGGUGCUGGCUCCUAAGGCAGUGGUAUUCUUGGAGCCUUUUAGAGGAGCUAGAGGAUGGCCAGUGAGCGCCUACUCUUGCGGUCGCACUAGUGUGGAAUUCUCGGGUGUCAAGG
B5: ENSMUSG00000028439.123|Fam219a|54:58 (ssRNA)
RNA: GGGAGUUCUACAGUCCGACGAUCGCUUCGAUAUCCGCAUGCUACUGAGGGUUGGGAAGGUAAGAUGGGCCUUAGAGAGAAGCCAGGUUUGGGGAUGCAUACACCUGUUCUCACCGGUCUCUAACCAGUGCAUCUGUCUCUCUGCCUCAUCCCCACACCGCCCUGCCACCCCCAGUCUUCUGUCUAUUGGUUCCAGGCUGGAAGCAAGAGAUAAGGCUGGCCUCCUGUGCCCCAUUGCCAUUUCACCCUAGCUCAAAGUCCAGGAGCCAGGCUUCCAGAAAGGCUCUUCAAGAGCAAGCUUAAGCUCUUGCGGUCGCACUAGUGUGGAAUUCUCGGGUGUCAAGG
B6: ENSMUSG00000042529.393|Kcnj12 (ssRNA)
RNA: GGGAGUUCUACAGUCCGACGAUCGCUUCGAUAUCCGCAUGCUAUCCGACUUGAGUCCCUGCCCUGCCCUGGUUAUGCAGGCUGUACGACGCAGUGUGCAUCAGUCUGAGGAGUCUGGUGGUAAGUAAGCCUCUGCAGCAGACCCUGUCGGAGGCCAUGGGGGCGUGUGUGUGUGUGUGUGUGUGUGUGUGUGUGUGUGUGUGUGUGUGUGUGUGUGAACAUGUGUGAGGGUGUGGAGGUCCCAGGGUGUGUGUAUGUGAAUGUCAGUGGCUUGGGUGCUGUGUGGAGAGAGAGAGAGAGAGAGCUCUUGCGGUCGCACUAGUGUGGAAUUCUCGGGUGUCAAGG
B7: ENSMUSG00000042529.392|Kcnj12 (ssRNA)
RNA: GGGAGUUCUACAGUCCGACGAUCGCUUCGAUAUCCGCAUGCUAGAUCAGUCCGACUUGAGUCCCUGCCCUGCCCUGGUUAUGCAGGCUGUACGACGCAGUGUGCAUCAGUCUGAGGAGUCUGGUGGUAAGUAAGCCUCUGCAGCAGACCCUGUCGGAGGCCAUGGGGGCGUGUGUGUGUGUGUGUGUGUGUGUGUGUGUGUGUGUGUGUGUGUGUGUGUGUGAACAUGUGUGAGGGUGUGGAGGUCCCAGGGUGUGUGUAUGUGAAUGUCAGUGGCUUGGGUGCUGUGUGGAGAGAGAGAGAGCUCUUGCGGUCGCACUAGUGUGGAAUUCUCGGGUGUCAAGG
B8: ENSMUSG00000042529.398|Kcnj12 (ssRNA)
RNA: GGGAGUUCUACAGUCCGACGAUCGCUUCGAUAUCCGCAUGCUAAUGCAGGCUGUACGACGCAGUGUGCAUCAGUCUGAGGAGUCUGGUGGUAAGUAAGCCUCUGCAGCAGACCCUGUCGGAGGCCAUGGGGGCGUGUGUGUGUGUGUGUGUGUGUGUGUGUGUGUGUGUGUGUGUGUGUGUGUGUGAACAUGUGUGAGGGUGUGGAGGUCCCAGGGUGUGUGUAUGUGAAUGUCAGUGGCUUGGGUGCUGUGUGGAGAGAGAGAGAGAGAGAGAGAGAGAGAGAGAGAGAGAGAGAGAGAGAGCUCUUGCGGUCGCACUAGUGUGGAAUUCUCGGGUGUCAAGG
B9: ENSMUSG00000058297.302|Spock2|29:34 (ssRNA)
RNA: GGGAGUUCUACAGUCCGACGAUCGCUUCGAUAUCCGCAUGCUAAUGCCCAGGAAGAGUGAGGGCAGCCCCCACACACGUGGAAGAGGCUGGGCAGCUAGCUACUGGGGACCUUGUGCUGAGGCUUCCAGGACAAAGCCCCAGUCUGGCUCUCCCCCAGCCUCUCAGGGGCACUGGCUGGUCACAUCCACUGAGUAUUGAUCGGUUGGACUUUAGGGAAGAGCCUCCUCCUUCCCAUUCCUUUCUGCCACCCUGGAAUGGCCACCUUAAUCGUCAUCUCCUCGGGGGGAAUACGGAAAUGUCACCUCUUGCGGUCGCACUAGUGUGGAAUUCUCGGGUGUCAAGG
B10: ENSMUSG00000042529.386|Kcnj12 (ssRNA)
RNA: GGGAGUUCUACAGUCCGACGAUCGCUUCGAUAUCCGCAUGCUACCUGAACUGGUCAGGCUGGAUGCUGGCCACAGACAUGAUCAGUCCGACUUGAGUCCCUGCCCUGCCCUGGUUAUGCAGGCUGUACGACGCAGUGUGCAUCAGUCUGAGGAGUCUGGUGGUAAGUAAGCCUCUGCAGCAGACCCUGUCGGAGGCCAUGGGGGCGUGUGUGUGUGUGUGUGUGUGUGUGUGUGUGUGUGUGUGUGUGUGUGUGUGUGAACAUGUGUGAGGGUGUGGAGGUCCCAGGGUGUGUGUAUGUGAAUCUCUUGCGGUCGCACUAGUGUGGAAUUCUCGGGUGUCAAGG
B11: ENSMUSG00000042529.388|Kcnj12 (ssRNA)
RNA: GGGAGUUCUACAGUCCGACGAUCGCUUCGAUAUCCGCAUGCUAAGGCUGGAUGCUGGCCACAGACAUGAUCAGUCCGACUUGAGUCCCUGCCCUGCCCUGGUUAUGCAGGCUGUACGACGCAGUGUGCAUCAGUCUGAGGAGUCUGGUGGUAAGUAAGCCUCUGCAGCAGACCCUGUCGGAGGCCAUGGGGGCGUGUGUGUGUGUGUGUGUGUGUGUGUGUGUGUGUGUGUGUGUGUGUGUGUGUGAACAUGUGUGAGGGUGUGGAGGUCCCAGGGUGUGUGUAUGUGAAUGUCAGUGGCUUGCUCUUGCGGUCGCACUAGUGUGGAAUUCUCGGGUGUCAAGG
B12: ENSMUSG00000042529.387|Kcnj12 (ssRNA)
RNA: GGGAGUUCUACAGUCCGACGAUCGCUUCGAUAUCCGCAUGCUACUGGUCAGGCUGGAUGCUGGCCACAGACAUGAUCAGUCCGACUUGAGUCCCUGCCCUGCCCUGGUUAUGCAGGCUGUACGACGCAGUGUGCAUCAGUCUGAGGAGUCUGGUGGUAAGUAAGCCUCUGCAGCAGACCCUGUCGGAGGCCAUGGGGGCGUGUGUGUGUGUGUGUGUGUGUGUGUGUGUGUGUGUGUGUGUGUGUGUGUGUGAACAUGUGUGAGGGUGUGGAGGUCCCAGGGUGUGUGUAUGUGAAUGUCAGUCUCUUGCGGUCGCACUAGUGUGGAAUUCUCGGGUGUCAAGG
B13: ENSMUSG00000042529.397|Kcnj12 (ssRNA)
RNA: GGGAGUUCUACAGUCCGACGAUCGCUUCGAUAUCCGCAUGCUACUGGUUAUGCAGGCUGUACGACGCAGUGUGCAUCAGUCUGAGGAGUCUGGUGGUAAGUAAGCCUCUGCAGCAGACCCUGUCGGAGGCCAUGGGGGCGUGUGUGUGUGUGUGUGUGUGUGUGUGUGUGUGUGUGUGUGUGUGUGUGUGUGAACAUGUGUGAGGGUGUGGAGGUCCCAGGGUGUGUGUAUGUGAAUGUCAGUGGCUUGGGUGCUGUGUGGAGAGAGAGAGAGAGAGAGAGAGAGAGAGAGAGAGAGAGAGAGCUCUUGCGGUCGCACUAGUGUGGAAUUCUCGGGUGUCAAGG

Over roughly 9,900 sequences, “r (bound/input frequency ratio)” has its median near 0.7; the highest 2% begin near 6.5. This excerpt belongs to a sample that is enriched for the highest values.

Chain of TDP-43 (Q13148 whole entry): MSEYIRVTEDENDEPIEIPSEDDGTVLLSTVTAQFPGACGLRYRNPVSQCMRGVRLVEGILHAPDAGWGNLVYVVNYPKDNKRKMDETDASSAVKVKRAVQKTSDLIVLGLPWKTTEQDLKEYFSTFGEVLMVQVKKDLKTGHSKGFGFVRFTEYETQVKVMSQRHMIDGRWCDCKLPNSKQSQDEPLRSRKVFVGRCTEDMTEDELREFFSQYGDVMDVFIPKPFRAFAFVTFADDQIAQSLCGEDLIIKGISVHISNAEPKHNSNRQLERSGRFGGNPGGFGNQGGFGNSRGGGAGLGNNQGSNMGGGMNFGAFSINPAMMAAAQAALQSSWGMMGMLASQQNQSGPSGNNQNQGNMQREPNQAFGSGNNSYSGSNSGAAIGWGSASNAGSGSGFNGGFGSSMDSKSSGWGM

This assay addresses TDP-43 (Homo sapiens, UniProt Q13148 1-414). Description: RNA Bind-n-Seq with designed 260-mer pool; 25 mM Tris-HCl, 150 mM KCl, 3 mM MgCl2, BSA (printed 500 mg/mL), 20 units/mL SUPERase IN; pH not stated; 500 nM RNA pool, 1 h, 4 C; TDP-43 5, 50, 500 nM; high values mean tight binding. Particulars: protein: recombinant; tags: SBP (GST cleaved off with PreScission; pGEX-GST-SBP). In outline:
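For each oligo, R gives binding as its mapped-read-normalized abundance after pulldown divided by its abundance in input. Bead-captured SBP-tagged TDP-43 (5, 50 or 500 nM) was incubated with 500 nM of an in vitro-transcribed 260-nt 3′ UTR oligo pool for 1 h at 4 °C in 25 mM Tris-HCl, 150 mM KCl, 3 mM MgCl2, BSA and SUPERase IN on streptavidin beads. Washed, biotin-eluted RNA was reverse transcribed, PCR-amplified and sequenced.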
Consider B1, for which the binding signal is 0.216 R (bound/input frequency ratio).

B2: the binding signal is 0.086 R (bound/input frequency ratio).

With B3, the binding signal is 1.33 R (bound/input frequency ratio). To B4 belongs 0.253 R (bound/input frequency ratio). Consider B5, for which the binding signal is 0.5 R (bound/input frequency ratio). For B6, the binding signal was 5.42 R (bound/input frequency ratio). For B7, the binding signal is 7.12 R (bound/input frequency ratio). In the case of B8, the binding signal was 5.26 R (bound/input frequency ratio). To B9 belongs 0.746 R (bound/input frequency ratio); to B10, 6.36 R (bound/input frequency ratio). In the case of B11 it was 9.68 R (bound/input frequency ratio); in that of B12, 12.1 R (bound/input frequency ratio); in that of B13, 5.15 R (bound/input frequency ratio).
